# Reference: PubChem BioAssay (NCATS)
# Results filed as inconclusive are left out. Active and inactive are the calls of the source. Unless noted, calls follow the shape of the full dose curve.
# Assays:
# [1] = qHTS for identification of novel therapeutic agents for treatment of microphthalmiaassociated transcription factor (MiT) renal cell carcinoma (RCC) (AID 1963991); conditions: CellTiter-Glo, 48 h; for z-score: stronger effect = lower value; for Potency: active = Z-AUC below -0.8 in all three lines;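 as to z-score: curves scaled with 100% = DMSO viability and 0% = empty wells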
# In short: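 UOK109/UOK124/UOK145 (TFE3 fusions, three partners); 500 cells/well; MIPE v4.0, 1912 cpds, 11 conc.; 48 h, 37 C; CellTiter-Glo, 15 min RT; lum. Norm.: DMSO 100%, empty 0%.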
# [2] = qHTS drug screen for cell cycle checkpoint inhibitors in PARPi-resistant BRCA-mutant ovarian cancer cell lines. (AID 1963452); conditions: PEO1/OlaR viability, CellTiter-Glo luminescence, 96 h; for Z-AUC: stronger effect = lower value
# In short: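 PEO1, PEO4 and PEO1/OlaR ovarian cancer cells, 600 per well, exposed 96 h at 37C to a dilution series. Viability read by CellTiter-Glo luminescence, normalized to DMSO and empty wells; activity summarized as Z-AUC.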
# [3] = qHTS profiling for inhibitors of Plasmodium falciparum proliferation (AID 504749; active = well fitted inhibition curve with a large enough effect; also: nearly all actives have a fitted effect of over 60% in size); conditions: P. falciparum in erythrocytes, SYBR Green DNA, 72 h
# In short: (§1)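 P. falciparum-infected erythrocytes (0.3% parasitemia, 2.5% hematocrit) incubated with compound 72 h at 37 C, 5% CO2. Parasite DNA detected by SYBR Green after lysis, overnight at room temperature; normalised to 0.29 uM artemisinin and DMSO.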
# 3D7 = experiment: as above; conditions: P. falciparum in erythrocytes, SYBR Green DNA, 72 h; series mostly up to 28.7 µM
# In short: as §1
# AA1029 = experiment: as above; conditions: P. falciparum in erythrocytes, SYBR Green DNA, 72 h; series mostly up to 28.7 µM
# In short: as §1
# AS120 = experiment: as above; conditions: P. falciparum in erythrocytes, SYBR Green DNA, 72 h; series mostly up to 28.7 µM
# In short: as §1
# [4] = TFE3-RCC UOK109 viability, measured here: UOK109 Z-AUC
# [5] = TFE3-RCC viability, measured here: UOK124 Z-AUC
# [6] = TFE3-RCC viability, measured here: UOK145 Z-AUC
# [7] = measured here: PEO1 parental Z-AUC
# Potency is read from the fitted curve at half-maximal effect.
smiles,measurement,setting,value
CCN1CCN(C(=O)N[C@H](C(=O)N[C@@H]2C(=O)N3C(C(=O)O)=C(CSc4nnnn4C)CS[C@@H]23)c2ccc(O)cc2)C(=O)C1=O,z-score,[1]; [4],3.06
same,z-score,[1]; [5],1.43
same,z-score,[1]; [6],2.48
CCC(C(=O)O)C1CCC(C)C(C(C)C(O)C(C)C(=O)C(CC)C2OC3(C=CC(O)[C@@]4(CC[C@](C)(C5CC[C@@](O)(CC)C(C)O5)O4)O3)C(C)CC2C)O1 (some centres undefined),Potency,[2],1380 nM (active)
same,Z-AUC,[2]; [7],-1.77
same,Z-AUC,[2]; measured here: PEO4 Z-AUC,-1.98
same,Potency,[3]; parasite line A,1000 nM (active)
same,Potency,[3]; parasite line B,1120 nM (active)
same,Potency,3D7,794 nM (active)
same,Potency,AA1029,891 nM (active)
same,Potency,AS120,631 nM (active)
C[C@]12CCC(=O)C=C1[C@@H]1CC1[C@H]1[C@H]3[C@@H]4C[C@H]4[C@@]4(CCC(=O)O4)[C@@]3(C)CC[C@H]12 (some centres undefined),z-score,[1]; [4],0.661
same,z-score,[1]; [5],0.572
same,z-score,[1]; [6],-2.84
COc1ccc(Nc2cc(-c3cnc(N)nc3)nc(N3CCOCC3)n2)cn1,Z-AUC,[2],0.44 (inactive)
same,Z-AUC,[2]; [7],-0.145
same,Z-AUC,[2]; measured here: PEO4 Z-AUC,0.339
same,Potency,[1]; TFE3-RCC UOK109 viability,526 nM (active)
same,z-score,[1]; [4],-1.16
same,z-score,[1]; [5],-2.53
same,z-score,[1]; [6],-2.08
C[C@H]1O[C@H](O[C@H]2[C@H](O)[C@@H](O)[C@@H](O[C@H]3[C@H](O)[C@@H](O)C(O)O[C@H]3CO)O[C@H]2CO)[C@H](O)[C@@H](O)[C@H]1N[C@H]1C=C(CO)[C@@H](O)[C@H](O)[C@@H]1O (some centres undefined),z-score,[1]; [4],0.975
same,z-score,[1]; [5],0.169
same,z-score,[1]; [6],1.64
CC1(C)[C@H](O[C@H]2O[C@H](C(=O)O)[C@@H](O)[C@H](O)[C@H]2O[C@@H]2O[C@H](C(=O)O)[C@@H](O)[C@H](O)[C@H]2O)CC[C@@]2(C)[C@H]1CC[C@]1(C)[C@H]2C(=O)C=C2[C@H]3C[C@@](C)(C(=O)O)CC[C@]3(C)CC[C@]21C,z-score,[1]; [4],0.831
same,z-score,[1]; [5],0.728
same,z-score,[1]; [6],0.774
C=C1C[C@@]2(O)O[C@@]3(C[C@H]2C(C)C)[C@H](C)CC[C@H]13,z-score,[1]; [4],0.729
same,z-score,[1]; [5],0.339
same,z-score,[1]; [6],0.0529
C=CC(=O)Nc1ccc2ncnc(Nc3ccc(OCc4cccc(F)c4)c(Cl)c3)c2c1,Z-AUC,[2],-0.749 (inactive)
same,Z-AUC,[2]; [7],-1.48
same,Z-AUC,[2]; measured here: PEO4 Z-AUC,-1.57
same,Potency,[1]; TFE3-RCC UOK109 viability,590 nM (active)
same,z-score,[1]; [4],-2.47
same,z-score,[1]; [5],-3.02
same,z-score,[1]; [6],-1.72
Cc1cnc(Nc2ccc(CN3CCOCC3)cc2)nc1Nc1cccc(S(=O)(=O)NC(C)(C)C)c1,Z-AUC,[2],-2.02 (inactive)
same,Z-AUC,[2]; [7],-1.2
same,Z-AUC,[2]; measured here: PEO4 Z-AUC,-1.56
same,Potency,[1]; TFE3-RCC UOK109 viability,4180 nM (active)
same,z-score,[1]; [4],-1.32
same,z-score,[1]; [5],-0.971
same,z-score,[1]; [6],-1.1
CN[C@H](CC(C)C)C(=O)N[C@H]1C(=O)N[C@@H](CC(N)=O)C(=O)N[C@@H]2C(=O)N[C@H]3C(=O)N[C@H](C(=O)N[C@H](C(=O)O)c4cc(O)cc(O)c4-c4cc3ccc4O)[C@H](O)c3ccc(c(Cl)c3)Oc3cc2cc(c3O[C@@H]2O[C@H](CO)[C@@H](O)[C@H](O)[C@@H]2O[C@H]2C[C@](C)(N)[C@H](O)[C@H](C)O2)Oc2ccc(cc2Cl)[C@H]1O,z-score,[1]; [4],0.508
same,z-score,[1]; [5],0.868
same,z-score,[1]; [6],0.133
CC(=O)OCC(=O)[C@@]1(O)CC[C@H]2[C@@H]3CCC4=CC(=O)CC[C@]4(C)[C@@H]3C(=O)C[C@@]21C,z-score,[1]; [4],-0.147
same,z-score,[1]; [5],0.413
same,z-score,[1]; [6],0.581
CC(C)N(CC[C@H](c1ccccc1)c1cc(CO)ccc1O)C(C)C,z-score,[1]; [4],0.828
same,z-score,[1]; [5],0.666
same,z-score,[1]; [6],0.832
C[C@@H]1[C@H](C)CC[C@]2(C(=O)O)CC[C@]3(C)C(=CC[C@@H]4[C@@]5(C)C[C@@H](O)[C@H](O)[C@@](C)(CO)[C@H]5CC[C@]43C)[C@@H]12,z-score,[1]; [4],0.114
same,z-score,[1]; [5],0.271
same,z-score,[1]; [6],0.0304
COc1cc([C@@H]2c3cc4c(cc3[C@H](O)[C@H]3COC(=O)[C@@H]23)OCO4)cc(OC)c1OC,Potency,[2],1230 nM (active)
same,Z-AUC,[2]; [7],-1.51
same,Z-AUC,[2]; measured here: PEO4 Z-AUC,-1.58
same,Potency,[1]; TFE3-RCC UOK109 viability,83.3 nM (active)
same,z-score,[1]; [4],-1.41
same,z-score,[1]; [5],-1.77
same,z-score,[1]; [6],-1.2
OCCN1C[C@H](O)[C@@H](O)[C@H](O)[C@@H]1CO,z-score,[1]; [4],0.705
same,z-score,[1]; [5],0.522
same,z-score,[1]; [6],1.03
NC(=O)c1ncn([C@@H]2O[C@H](CO)[C@@H](O)[C@@H]2O)c1O,z-score,[1]; [4],0.702
same,z-score,[1]; [5],0.298
same,z-score,[1]; [6],0.0692
CC(=O)C1=C(O)C=C2Oc3c(C(C)=O)c(O)c(C)c(O)c3C2(C)C1=O (centres undefined),z-score,[1]; [4],0.861
same,z-score,[1]; [5],0.834
same,z-score,[1]; [6],-0.166
COc1ccc(S(=O)(=O)Nc2cccnc2Nc2ccc(O)cc2)cc1,Potency,[2],1380 nM (active)
same,Z-AUC,[2]; [7],-1.73
same,Z-AUC,[2]; measured here: PEO4 Z-AUC,-1.84
same,Potency,[1]; TFE3-RCC UOK109 viability,132 nM (active)
same,z-score,[1]; [4],-0.858
same,z-score,[1]; [5],-1.8
same,z-score,[1]; [6],-1.74
CNC(=O)Nc1ccc(-c2nc(N3CC4CCC(C3)O4)c3cnn(C4CCC5(CC4)OCCO5)c3n2)cc1,Z-AUC,[2],-0.248 (inactive)
same,Z-AUC,[2]; [7],-0.236
same,Z-AUC,[2]; measured here: PEO4 Z-AUC,-1.02
same,Potency,[1]; TFE3-RCC UOK109 viability,41.8 nM (active)
same,z-score,[1]; [4],-1.43
same,z-score,[1]; [5],-1.26
same,z-score,[1]; [6],-2.73
CC(=O)OCC(=O)[C@@]12N=C(C)O[C@H]1C[C@H]1[C@@H]3CCC4=CC(=O)C=C[C@]4(C)[C@@H]3[C@@H](O)C[C@@]12C,z-score,[1]; [4],0.415
same,z-score,[1]; [5],0.48
same,z-score,[1]; [6],2.44
